Test results as given in PubChem BioAssay (NCI).
Compounds without any hit were thinned out: in the full panel of roughly 83,000, 20% have a hit.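 Assay: single dose, 48 h. Readout: percent growth (0 = no net growth; negative = cell death). Active: <10.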 Active and inactive are the calls of the source.

Columns and labels:
Test in all cases: NCI-60 one-dose screen, 48 h (100 = growth as untreated, 0 = no growth, -100 = all killed)
Conditions in all cases: 10 µM unless noted
T-47D breast = tested on: T-47D breast
BT-549 breast = tested on: BT-549 breast
MDA-MB-435 melanoma = tested on: MDA-MB-435 melanoma
SW-620 colon = tested on: SW-620 colon
MCF7 breast = tested on: MCF7 breast
HCT-116 colon = tested on: HCT-116 colon
HCC-2998 colon = tested on: HCC-2998 colon
KM12 colon = tested on: KM12 colon

Measured: growth

CCN(CC)CCCOc1ccc2c(c1)O/C(=C\c1cccc(OC)c1)C2=O
inactive: T-47D breast 87.6% | BT-549 breast 78.4% | MDA-MB-435 melanoma 91.9% | SW-620 colon 73.9% | MCF7 breast 72.8% | HCT-116 colon 51.8% | HCC-2998 colon 86.7% | KM12 colon 93.2%

COc1ccc(-c2cc(-c3ccccc3)nc(NCCNc3ccnc4cc(Cl)ccc34)n2)cc1
active: T-47D breast -64.6% | BT-549 breast -69.4% | MDA-MB-435 melanoma -68.8% | SW-620 colon -68.2% | MCF7 breast -75.7% | HCT-116 colon -74.1% | HCC-2998 colon -81.1% | KM12 colon -72.7%

O=C(Nc1ccc(C(=O)/C=C/c2ccc(N3CCOCC3)cc2)cc1)Nc1ccc([N+](=O)[O-])cc1
inactive: T-47D breast 72.8% | BT-549 breast 108% | MDA-MB-435 melanoma 96% | SW-620 colon 99.7% | MCF7 breast 76.3% | HCT-116 colon 97.3% | HCC-2998 colon 109% | KM12 colon 89.4%

Cc1ccc(-c2cc(-c3ccc(C)cc3)nc(N3CCN(CCNc4ccnc5cc(Cl)ccc45)CC3)n2)cc1
active: SW-620 colon -29.1% | HCT-116 colon -3.1%
inactive: T-47D breast 71.8% | BT-549 breast 67.6% | MDA-MB-435 melanoma 23.3% | MCF7 breast 15.5% | HCC-2998 colon 16.6% | KM12 colon 31.9%

COc1ccc(C(=O)CSc2nnc(-c3cc(-c4ccccc4)nc4ccccc34)o2)cc1
inactive: T-47D breast 108% | BT-549 breast 105% | MDA-MB-435 melanoma 106% | SW-620 colon 107% | MCF7 breast 103% | HCT-116 colon 101% | HCC-2998 colon 118% | KM12 colon 105%

CCN(CC)c1ccc2cc(NC(=O)OCCNC(=O)CCNC(=O)[C@H](CC(C)C)NC(=O)C(C)(C)NC(=O)C(C)(C)NC(=O)[C@H](CC(C)C)NC(=O)CCNC(=O)C(C)(C)NC(=O)[C@H](CC(C)C)NC(=O)CCNC(=O)[C@@](C)(CC)NC(=O)[C@H](C)NC(=O)CCNC(=O)C(C)(C)NC(=O)[C@H](C)NC(=O)[C@@H]3CCCN3C(=O)[C@@](C)(CC)NC(=O)[C@H](Cc3ccccc3)NC(=O)C3CCCN3C(=O)C(C)(C)NC(=O)C3CCCN3C(=O)C(C)(C)NC(C)=O)c(=O)oc2c1 (stereo not given in full)
active: T-47D breast -71.4% | BT-549 breast -93.3% | MDA-MB-435 melanoma -76.2% | SW-620 colon -77.4% | MCF7 breast -88.2% | HCT-116 colon -91.2% | HCC-2998 colon -94.2% | KM12 colon -98.5%

C=C(C)C1CCC2(C(=O)O)CCC3(C)C(CCC4C5(C)CCC(OC(=O)NCc6ccccc6)C(C)(C)C5CCC43C)C12 (stereo not given)
inactive: T-47D breast 33.9% | BT-549 breast 64.8% | MDA-MB-435 melanoma 58.7% | SW-620 colon 34.9% | MCF7 breast 35.9% | HCT-116 colon 18% | HCC-2998 colon 51.3% | KM12 colon 28.1%

COc1ccc(-c2ccc(NNC(=O)c3ccc(F)cc3)nn2)cc1OC
inactive: T-47D breast 20% | BT-549 breast 58.4% | MDA-MB-435 melanoma 83.2% | SW-620 colon 75.1% | MCF7 breast 51.1% | HCT-116 colon 66.2% | HCC-2998 colon 90.5% | KM12 colon 92.3%

CCN(CC)CCCC(C)Nc1ccnc2cc(Cl)c(SCc3ccccc3)cc12 (stereo not given)
active: T-47D breast -58.3% | BT-549 breast -81% | MDA-MB-435 melanoma -71.2% | SW-620 colon -85.3% | MCF7 breast -49.5% | HCT-116 colon -67.8% | HCC-2998 colon -84.1% | KM12 colon -32.4%

CC1(C)CC(=O)c2c(ccc(C(=O)C[C@@H](N)CO)c2N)O1
active: BT-549 breast -4.27% | SW-620 colon 7.17% | MCF7 breast 8.5% | HCT-116 colon 8.56% | HCC-2998 colon -20.4%
inactive: T-47D breast 29.5% | MDA-MB-435 melanoma 39.5% | KM12 colon 11%

CC(=O)n1cc(C=O)c2ccccc21
inactive: T-47D breast 98.8% | BT-549 breast 96.5% | MDA-MB-435 melanoma 109% | SW-620 colon 102% | MCF7 breast 94.8% | HCT-116 colon 109% | HCC-2998 colon 100% | KM12 colon 94%

c1coc2occoc=2o1
inactive: T-47D breast 98% | BT-549 breast 104% | MDA-MB-435 melanoma 102% | SW-620 colon 110% | MCF7 breast 104% | HCT-116 colon 109% | HCC-2998 colon 108% | KM12 colon 106%

COc1ccc(C2CC(c3ccc4ccccc4c3)=NN2c2nc(O)c(C3=c4cc(OC)ccc4=NC3=O)s2)cc1 (stereo not given)
active: T-47D breast -72.7% | BT-549 breast -19.8% | MDA-MB-435 melanoma -59.5% | SW-620 colon -42% | MCF7 breast -29.4% | HCT-116 colon -64.5% | HCC-2998 colon -70.4% | KM12 colon -70.3%

O=C1Cc2c(sc3c(F)cccc23)C(c2ccccc2[N+](=O)[O-])N1 (stereo not given)
inactive: T-47D breast 78.6% | BT-549 breast 99.6% | MDA-MB-435 melanoma 108% | SW-620 colon 79.3% | MCF7 breast 81.4% | HCT-116 colon 85.9% | HCC-2998 colon 119% | KM12 colon 100%

c1nc(N2CCOCC2)c2[nH]ccc2n1
inactive: T-47D breast 112% | BT-549 breast 101% | MDA-MB-435 melanoma 112% | SW-620 colon 111% | MCF7 breast 90.6% | HCT-116 colon 103% | HCC-2998 colon 110% | KM12 colon 115%
